The values that follow come from PubChem BioAssay (EPA / NIEHS).

“And” between values parts separate entries of the source, which are not always exact repeats. Equal values may be shown once. The source made the active and inactive calls. Rule for the calls: active = hit-call score of the fitted dose curve at least 0.9, where 1 is the maximum; inactive = score below 0.9.

The term AC50 denotes the midpoint of the concentration-response curve, whichever way the signal moves.

Read-out in the test: Vascular cell adhesion molecule 1 (VCAM1), VCAM1 (gene 7412)
The experiment in a line: BSK_hDFCGF_VCAM1: BioMAP Diversity Plus: hDFCGF Assay for Vascular cell adhesion molecule 1 (VCAM1) Biomarker Activity (AID 2283065). Particulars: primary human foreskin fibroblasts; actives raise or lower the signal. The protocol: BSK_hDFCGF is a cell-based, multiplexed-readout assay that uses foreskin fibroblast, a human skin primary cell, with measurements taken at 24 hours after chemical dosing in a 96-well plate.BSK_hDFCGF_VCAM1 is an assay component measured in the BSK_hDFCGF assay. It measures VCAM-1 antibody related to regulation of gene expression using ELISA technology.Data from the assay component BSK_hDFCGF_VCAM1 was analyzed into 1 assay endpoint. This assay endpoint, BSK_hDFCGF_VCAM1, was analyzed with bidirectional fitting relative to DMSO as the negative control and baseline of activity. Using a type of binding reporter, gain or loss-of-signal activity can be used to understand changes in the signaling as they relate to the gene VCAM1. Furthermore, this assay endpoint can be referred to as a primary readout, because this assay has produced multiple assay endpoints where this one serves a signaling function. To generalize the intended target to other relatable targets, this assay endpoint is annotated to the cell adhesion molecules intended target family, where the subfamily is Immunoglobulin CAM.
The levels of cell surface (or secreted, indicated by the prefix "s") biomarker endpoints were measured by ELISA. Overt cytotoxicity to cells in confluent adherent cultures (all systems other than the BT system) was assessed by measuring total protein levels using sulforhodamine B (SRB) staining in parallel cultures at the time of biomarker measurements, indicated as SRB endpoints. For proliferation assays for adherent cell types, individual cell types are cultured at sub-confluence and relative cell numbers quantified by SRB staining at time points optimized for each system (48 h: 3C and CASM3C systems; 72 h: BT and HDF3CGF systems; 96 h: SAg system). SRB was performed by staining cells with 0.1% SRB after fixation with 10% TCA and reading wells at 560 nm.Viability and proliferation of PBMC (T cells) was quantified by Alamar Blue reduction for the SAg and BT systems. For PBMC viability (referred to as PBMC Cytotoxicity within the assay endpoint names), cells were plated (75,000/well in a 96-well plate) and then chemical samples added for 1 h before addition of activators, SEB and TSST-1 (20 ng/mL final concentration each). Cells were incubated for 90 h. Then, Alamar Blue (20 uL/well) (Invitrogen, Cat DAL1100) was added for 6 h, and the plates were read with a fluorescence microplate reader at 546/580 nm (excitation/emission). For PBMC proliferation, cells were plated and activated as above but incubated for only 16 h prior to addition of Alamar Blue. Plates were read after 6 h.
Consider `Nc1ccc(N)c([N+](=O)[O-])c1`, for which the outcome was inactive. Still for that read-out and setting: to `CCCCN(CCO)CCO` belongs “inactive”; to `O=S(=O)(O)C(F)(F)C(F)(F)OC(F)(F)C(F)(F)F`, “inactive”; to `O=C1OC2(c3ccc(O)cc3Oc3cc(O)ccc32)c2ccccc21`, “inactive”.

With `CCCCCCCCCC(=O)OCC`, the AC50 was 31.9 µM (active). On to `CC(C)Cc1ccc(C(C)C(=O)O)cc1` (stereo not given), for which the result was inactive. On the same count and under the same terms, to `c1ccc2c(c1)-c1ccc3ccc4cccc5cc-2c1c3c45` belongs “inactive”.

Regarding `C[C@]12CC[C@@H]3c4ccc(O)cc4CC[C@H]3[C@@H]1CC[C@@H]2O`, the AC50 was 20 µM (active).

Consider `CCC(=O)OCC=Cc1ccccc1`, for which the outcome was inactive.

Take `CC1(C)[C@H](C=C(Cl)Cl)[C@H]1C(=O)OCc1cccc(Oc2ccccc2)c1`: the outcome was inactive. Regarding `O=C(O)C(F)(F)C(F)(F)C(F)(F)C(F)(F)C(F)(F)C(F)(F)C(F)(F)C(F)F`, the result was inactive. `OCCN1CCOCC1`: the result was inactive. `CC(=O)c1ccc(C)cc1`: the outcome was inactive. Take `CCn1cc(C(=O)O)c(=O)c2ccc(C)nc21`: the result was inactive. In the case of `O=C(O)C(F)(F)OC(F)(F)C(F)(F)OC(F)(F)C(F)(F)C(F)(F)C(F)(F)F`, the AC50 is 5.95 µM (active) and 13.8 µM (active). In the case of `C#C[C@]1(O)CC[C@H]2[C@@H]3CCc4cc(O)ccc4[C@H]3CC[C@@]21C`, the outcome was inactive. On the same count and under the same terms, to `C=C(C)C(N)=O` belongs “inactive”; to `CCCCCCCC1CCCC1=O` (stereo not given), “inactive”. With `COc1ccccc1NC(=O)CC(C)=O`, the outcome was inactive. Consider `CC(=O)OC(C)(C)C1CC=C(C)CC1` (stereo not given), for which the result was inactive. On to `O=S1(=O)CC(Cl)(Cl)C(Cl)(Cl)C1`, for which the AC50 was 0.613 µM (active). On the same count and under the same terms, to `CCCCCCCCCCCCS` belongs 7.26 µM (active). As for `CCCCOCCOCCO`, the outcome was inactive. On the same count and under the same terms, to `NC(=O)c1c(Cl)cccc1Cl` belongs “inactive”; to `CC(=O)CCC=C(C)CCC=C(C)C`, “inactive”. Turning to `c1ccc(Sc2ccccc2)cc1`, the AC50 was 33.2 µM (active). On to `CCCO[Si](OCCC)(OCCC)OCCC`, for which the outcome was inactive. For the compound `C=C(C)C(=O)OCCC(F)(F)C(F)(F)C(F)(F)C(F)(F)C(F)(F)C(F)(F)C(F)(F)C(F)(F)F`, the result was inactive.

Turning to `CCOC(=O)C=Cc1ccccc1`, the result was inactive.

In the case of `C=C1CC/C=C(\C)CC[C@@H]2[C@@H]1CC2(C)C`, the AC50 is 28 µM (active). `CC(C)(C)c1cccc(O)c1`: the outcome was inactive. Still for that read-out and setting: to `CC(=O)OCC=C(C)CCC=C(C)CCC=C(C)C` belongs “inactive”. As for `OCC(F)(OC(F)(F)C(F)(OC(F)(F)C(F)(F)C(F)(F)F)C(F)(F)F)C(F)(F)F` (stereo not given), the AC50 is 2.25 µM (active) and 2.1 µM (active). The same measure, in the same setting: to `C=CC(=O)OCC(CO)(COC(=O)C=C)COC(=O)C=C` belongs 0.0263 µM (active). Take `CC1=CC(C)C(C=O)C(C)C1` (stereo not given) (tested in a mixture with another compound): the result was inactive.

In the case of `CC(C)CCCC(C)(C)O`, the outcome was inactive. For `CC/C(=C(\c1ccccc1)c1ccc(OCCN(C)C)cc1)c1ccccc1`, the AC50 was 9.88 µM (active) and 9.9 µM (active). With `CC=CC(=O)C1=C(C)C=CCC1(C)C`, the outcome was inactive. Same read-out and setting: to `CC(C)(CO)CO` belongs “inactive”. Still for that read-out and setting: to `COC(=O)c1ccc(C(=O)OC)cc1` belongs “inactive”.
